Source: PubChem BioAssay AID1347423 (Functional Genomics Laboratory (NCATS/FGL), 2020)
About 210 (0.4%) of roughly 52,000 sequences were called active. The entries come from a sample that favours actives as a whole. Unmarked numbers belong to inactive results.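 Rule for the calls: active = gene whose silencing raises cell survival under the drug, median off-target-corrected z-score across its silencing RNAs 2 or more; inactive = the rest.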

Test: Resistance to Poly (ADP-Ribose) Polymerase inhibitor: Gene Identification via Genome-wide siRNA Screen
Details: mouse BRCA2 R2336H ES cells, olaparib, CellTiter-Glo viability; stronger effect = higher value
Outline: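 Genome-wide siRNA screen (3 siRNAs/gene, 20 nM) in mouse ES cells carrying hypomorphic BRCA2 R2336H; olaparib 500 nM added 48 h post-transfection, CellTiter-Glo viability 72 h later. Normalized to plate-median negative control; MAD z-scores, gene median, seed-adjusted.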

Sequence	z-score
CCCAGAGGUUCCCGUCAAUTT against Hmgb3	1.9 (active)
GGUCAUACACUUCUGCACATT against C330006K01Rik	1.27
GGGCUAUAACCCUGAAGAUTT against Rarg	1.67 (active)
GGGUACAAUAUCCUUAAGUTT against D430033A06Rik	-0.51
CCCUCCAAGAUAGAAGCGGTT against 2610021K21Rik	0.124
GCUCAAACAGAUACACGGATT against Ap2a2	0.288
GGAAAUUUCUUAGCACGAATT against Ppp4r1	0.667
GCCCAUAACAAAACAUCUATT against Mcpt5	1.1
GGCAUUCGAAGGGACAGAUTT against Arg2	-0.343
CCAAGUUCACAAUUGUUCUTT against Gm457	-0.19
CGUUGAUUUCCAAAGCUGUTT against Kcnc2	0.168
GCUUAAGGACGCAUUGAAATT against Pthlh	-0.0187
GGCAUUGUAGAGAUGACUCTT against 4732479N06Rik	1.16
CGUAGCAAUCUUGGUUGCUTT against Hoxa3	0.734
GGCUUAUCAGUCCAUGAAGTT against BC022224	1.93
GGACCUAGAGGAAGUGAAATT against Apoa1	2.05 (active)
GGGCACAACUUCAACAGCUTT against Cklfsf8	1.53
GGGAAUCGGCCUGAAGAAATT against Arl6ip5	-0.707
CCAAGUAUUUCACAAACCGTT against Slc29a1	1.5
CCGCACAGACCAUAGUAGATT against 1700121L12Rik	0.0169
GCUUAGACUCACCAAAGGCTT against Gpr26	1.11
GAUCACAGUCACGAUAUAATT against Prss19	-1.28
CCCAUUAUUGGCACUACAATT against LOC434285	-0.98
GGAAAUGUGACCACAAAGATT against Tas2r120	-0.347
CACUCUUGAUACAAAUGAGTT against Ifna6T	0.264
CGUACUCUAUGAGGUGCCATT against Rab6ip1	0.703
GGCCAACUGAUUAAGAAACTT against Chrnb1	2.28 (active)

Sequence	z-score
CCUAGAUUGAAAAUUGUCATT against 1700049G17Rik	-0.329
GCCAUUCCGGCAGUAUUACTT against Pdcd7	0.524
GUAUCAUACAAUGAUGUCCTT against Olfr176	0.628
GGACAAACAUUGGAUUGAUTT against 0610009C03Rik	0.453
CCACUGAAGUUUUCAUUCUTT against Olfr1055	0.663
GCUACUCAUGCUAGAUGACTT against Gba	1.64
CCAUCUACGUGGGACACAATT against Atp11a	-1.41
CCUAUGCUAUGUAGUUUAATT against Adam21	0.555 (active)
GCGAGUCGCUCAUAGUGAATT against AW822216	0.476
GGAAUUGUACAAAUGACCUTT against Adam29	-0.0465 (active)
GGUUCACCUGUCAAGUGGATT against Hfe	0.781
GGACUCUUUUCUACGUGGATT against Klhl1	3.47 (active)
CGCAGAAGCUAAUAAACAGTT against Psmb6	-1.52
GCCUGCUCUUGAAGGAUAATT against Ptpn9	1.13 (active)
GGCCAGGAGAAGAAGAUACTT against E130014J05Rik	4.51 (active)
GGCUCAAGGACAGAUGAUGTT against Tra1	-0.94
GGCCUAAAUUGACAAACUUTT against Mgea5	0.366
GGAUCACAGCGAUUAUUGATT against D630028G08Rik	-0.512
CCUCAAUUGCAUGUGACCUTT against Itgb1bp1	-0.642
GGCUAAUGUGCUCUCUCAUTT against Olfr644	1.28
GGUAAUUUGUUUGUGGUGATT against Mtnr1b	-0.531
GGAUAUUCUUCCAGUCUUUTT against MGC118154	-1.48
GCAAAGCUGAUGGACUCAATT against 2410018M08Rik	-0.965
GGAUACAUUAAUUGUUUGGTT against AW011752	0.68
GGGACCCUUCUACAAAAACTT against Pias3	2.3 (active)
CCUUGAAAUACUGAGUGACTT against AU067695	1.17
